{"source": "PubChem BioAssay"}
{"test_system": "Human papillomavirus type 1a protein E7 (residues 44-93)", "experiment": "small molecules binding HPV E7 44-93 – biochemical, small-molecule microarray, residues 44-93, 635 nm fluorescence, primary screen (AID 1108);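 also: E7 fragment applied at 1 µg/mL in TBST for 1 h at 4 C; score combines spot fluorescence with its signal to noise ratio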", "settings": "fluorescence 635 nm, higher = more signal"}
{"smiles": "CC(=O)Nc1ccc([C@H]2[C@H](C)CC[C@H]3C(=O)N4[C@@H](CC[C@@H](C)[C@@H]4c4ccc(NC(C)=O)cc4)C(=O)N32)cc1", "composite z-score": 0.946}
{"smiles": "C=CCN(C(=O)C1N(c2ccc(CCO)cc2)C(=O)C2C(C(=O)O)C3C=CC21O3)C(C)(C)C", "note": "(stereo not drawn)", "composite z-score": -0.266}
{"smiles": "CO[C@H]1COC(=O)[C@H](C)NC(=O)CC=C[C@@H](C)[C@H](NS(=O)(=O)c2ccc(C)cc2)COC(=O)[C@@H](OCc2ccccc2)C=C[C@@H]1C", "composite z-score": -0.117}
{"smiles": "COCCCNC(=O)[C@@]1(Sc2ccc(C)cc2)CC(=O)N(Cc2cc(C(F)(F)F)cc(C(F)(F)F)c2)[C@@H]1c1ccc(CO)cc1I", "composite z-score": -0.975}
{"smiles": "CO[C@H]1COC(=O)CC=C[C@H](C)[C@@H](OC)COC(=O)[C@H](Cc2ccccc2)NC(=O)CC=C[C@@H]1C", "composite z-score": -1.64}
{"smiles": "COCCOC(=O)N1C(=O)[C@@]2(c3cc(C#CCCO)ccc31)[C@H](C(=O)N1CCCCCCC1)[C@H]1C(=O)O[C@H](c3ccccc3)[C@H](c3ccccc3)N1[C@@H]2c1ccc(O)cc1", "composite z-score": 1.02}
{"smiles": "Cc1ccc(N2C(=O)c3ccccc3[C@@H](C(=O)NCc3ccccc3)[C@@H]2c2ccc(CO)cc2)nc1", "composite z-score": -0.752}
{"smiles": "O=C1C2C=CC(C(O)C(c3ccccc3)c3ccccc3)N(Nc3ccc([N+](=O)[O-])cc3)C2C(=O)N1c1ccccc1", "note": "(stereo not drawn)", "composite z-score": 1.46}
